# According to PubChem BioAssay (NCI):
# Compounds without any hit were thinned out: in the full panel of roughly 83,000, 20% have a hit.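 Interpretation: 100, growth as untreated; towards 0, rising growth inhibition; 0, no net growth; 0 to -100, cell death. Compounds scoring below 10 were considered active.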 Values without a mark were called inactive. Active and inactive are the calls of the source.
# Legend:
# Experiment in all cases: NCI-60 one-dose screen, 48 h (100 = growth as untreated, 0 = no growth, -100 = all killed)
# Details in all cases: 10 µM unless noted
# SK-MEL-2 melanoma = system: SK-MEL-2 melanoma
# SN12C renal = system: SN12C renal
# UO-31 renal = system: UO-31 renal
# TK-10 renal = system: TK-10 renal
# ACHN renal = system: ACHN renal
# CAKI-1 renal = system: CAKI-1 renal
# CCRF-CEM leukemia = system: CCRF-CEM leukemia
# MOLT-4 leukemia = system: MOLT-4 leukemia
# A498 renal = system: A498 renal
Compound,growth (SK-MEL-2 melanoma),growth (SN12C renal),growth (UO-31 renal),growth (TK-10 renal) [%],growth (ACHN renal),growth (CAKI-1 renal),growth (CCRF-CEM leukemia),growth (MOLT-4 leukemia),growth (A498 renal) [%]
O=C1c2ccccc2C(=O)c2c1oc1oc3c(c(=O)c21)c(=O)n(-c1ccccc1)c1ccccc31,23.1%,97.7%,49.2%,64.2,28.5%,69.2%,17.8%,16.1%,
COc1ccc(/C=C\c2cc(OC)c(OC)c(OC)c2)c(NS(=O)(=O)c2ccc(C(C)(C)C)cc2)c1O,-2.03% (active),29.5%,52.3%,50.8,25.2%,24.4%,20.6%,21.8%,
O=C(O)C(Cc1ccccc1)N1C(=O)/C(=C/C(Cl)=C/c2ccc([N+](=O)[O-])cc2)SC1=S (stereo unspecified),9.02% (active),8.76% (active),29.4%,50.1,40.7%,6.47% (active),4.14% (active),0.405% (active),
CCN(C(=O)c1cc2ncccc2[nH]1)[C@H]1CCC[C@@H](NCc2cccc(F)c2)C1,105%,95.3%,74.3%,92.6,102%,101%,128%,95.9%,
O=C(Nc1ccc(Cl)cc1)c1cc(-c2ccc(F)cc2)c2sc(=O)[nH]c2n1,14.3%,11.9%,4.68% (active),20.8,2.34% (active),-12.7% (active),16.8%,13.9%,
Cc1cccc(-n2c(C)nc3ccc(NC(=O)NCCCl)cc3c2=O)c1,114%,107%,94.2%,99.6,111%,97.6%,-43.7% (active),105%,
COc1cc2c3c(c(=O)oc2cc1OS(=O)(=O)c1ccc(C(F)(F)F)cc1)CCCCC3,90.5%,89.7%,92.6%,122,72.5%,,90.2%,95.9%,86.3
COc1cc(NC(=O)c2cc3ccccc3nc2Nc2ccc(F)cc2)cc(OC)c1OC,63.4%,62.3%,46.7%,65.3,42.9%,52.4%,42.1%,12.4%,
C=CCN=C1NC(=O)/C(=C/c2cc(C(C)(C)C)c(O)c(C(C)(C)C)c2)S1,40.1%,91%,67%,79.4,87%,47.8%,69.4%,47.4%,
CCN(C(=O)c1cc2ccccc2[nH]1)[C@H]1CCC[C@@H](NCc2ccc(OC)cc2)C1,100%,92.2%,66%,81,94.7%,96%,102%,70.2%,
COc1cc(OC)c(C(=O)/C=C/c2ccc(C#N)cc2)c(OC)c1,-11% (active),19.6%,32.4%,19.1,17.5%,18.5%,7.44% (active),14.3%,
CCOC(=O)C1=C(CSC(=S)N(C2CCCCC2)C2CCCCC2)N(C)C(=O)NC1c1ccccc1 (stereo unspecified),55.6%,71.2%,44.5%,74,37.8%,25.4%,35.3%,28.2%,
COc1cc(OC)c(C(=O)/C=C/c2ccc(C(F)(F)F)cc2)c(OC)c1,45.4%,41.2%,56.4%,84.6,60%,79.3%,25.9%,24%,
COc1ccc(NC(=O)c2cc3ccccc3nc2Nc2cc(OC)c(OC)c(OC)c2)cc1,89.2%,69.7%,59.7%,90.7,53%,70.2%,43.6%,49.2%,
O=C(NNC(=S)Nc1ccccc1)c1ccccn1,85.6%,43.7%,19.8%,50.2,16.4%,5.93% (active),18.8%,13.8%,
COc1ccc(-c2nc3sccn3c2-c2ccnc(NCCNS(=O)(=O)c3ccc(C(F)(F)F)cc3)n2)cc1,-27.8% (active),17.3%,19%,30.2,3.82% (active),17%,9.58% (active),0.208% (active),
CN(C)c1ccc(C2CC(c3ccccc3)=NN2/C=C2\SC(=O)NC2=O)cc1 (stereo unspecified),113%,87.3%,78.9%,94.4,81.5%,95%,113%,59.7%,
